High-throughput results from PubChem.
Pol beta inh – inhibitors of human DNA polymerase beta; P06746; Pol beta primer extension/strand displacement, fluorescence kinetic; Potency, µM (series often up to 114 µM), for the others: at the highest dose activity change, negative = inhibition, most hits filed as inhibitors; actives 1.3% (n = 340,000); further: on the % scale 0 is the no-effect control and ±100 the full control effect
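10 nM enzyme + cpd, 15 min RT; start with substrate 50 nM final; read 0 min and after 10 min RT. Corrected, normalized data; 4-parameter Hill curve fit.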
GCN5L2 inh – GCN5L2 (KAT2A) acetyltransferase inhibition. GCN5L2 HAT assay, ThioGlo1 CoA-SH fluorescence. Potency, µM (doses to about 58.9 µM), for the others: top-dose activity change, negative = inhibition, most hits filed as inhibitors. Q92830. actives 0.21% (n = 390,000). AID 504327; further: on the % scale 0 is the no-effect control and ±100 the full control effect
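Titration-based screen in which CoA formation is detected via maleimide probe ThioGlo1 (50uM) turning fluorescent on thiol reaction; substrates H3(1-25) 75uM and acetyl-CoA 70uM, GCN5L2 20nM, 20 min incubation at room temperature.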
GLS inhibitor – glutaminase GLS (human) inhibition. Potency, µM (top dose mostly 45.5 µM), without a hit: at the highest dose activity change, negative = inhibition, usual class: inhibitors. O94925. GLS enzymatic activity, qHTS titration. actives 0.21% (n = 410,000); further: on the % scale 0 is the no-effect control and ±100 the full control effect
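Coupled fluorescence readout: glutamate oxidase/HRP/Amplex Red detect glutamate formed by hKGA from L-glutamine (1 mM solution added). Buffer 45 mM KH2PO4 pH 8.2, 0.02% Tween-20; reads at t0 and 30 min RT.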
Pol eta inh – blocks human DNA polymerase eta activity; Q9Y253; recombinant Pol eta, fluorescent DNA replication assay; Potency, µM (titrated, usually from 114 µM), inactives show at the highest dose activity change, negative = inhibition, usual class: inhibitors; actives 1.2% (n = 390,000); further: on the % scale 0 is the no-effect control and ±100 the full control effect
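Pol eta (10 nM) was preincubated with compounds for 15 min at room temperature, after which fluorescent replication substrate (50 nM final) was added to start the reaction. Fluorescence was read kinetically at 0 and 10 min.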
Pol kappa inh – blocks human DNA polymerase kappa activity; Q9UBT6; purified Pol kappa, fluorescent DNA synthesis assay, 10 min; Potency, µM (highest dose often 107 µM), inactives show at the highest dose activity, negative = inhibition, actives largely listed as inhibitors; actives 0.53% (n = 400,000); further: on the % scale 0 is the no-effect control and ±100 the full control effect
Target sequence (Q9UBT6 whole entry, looked up): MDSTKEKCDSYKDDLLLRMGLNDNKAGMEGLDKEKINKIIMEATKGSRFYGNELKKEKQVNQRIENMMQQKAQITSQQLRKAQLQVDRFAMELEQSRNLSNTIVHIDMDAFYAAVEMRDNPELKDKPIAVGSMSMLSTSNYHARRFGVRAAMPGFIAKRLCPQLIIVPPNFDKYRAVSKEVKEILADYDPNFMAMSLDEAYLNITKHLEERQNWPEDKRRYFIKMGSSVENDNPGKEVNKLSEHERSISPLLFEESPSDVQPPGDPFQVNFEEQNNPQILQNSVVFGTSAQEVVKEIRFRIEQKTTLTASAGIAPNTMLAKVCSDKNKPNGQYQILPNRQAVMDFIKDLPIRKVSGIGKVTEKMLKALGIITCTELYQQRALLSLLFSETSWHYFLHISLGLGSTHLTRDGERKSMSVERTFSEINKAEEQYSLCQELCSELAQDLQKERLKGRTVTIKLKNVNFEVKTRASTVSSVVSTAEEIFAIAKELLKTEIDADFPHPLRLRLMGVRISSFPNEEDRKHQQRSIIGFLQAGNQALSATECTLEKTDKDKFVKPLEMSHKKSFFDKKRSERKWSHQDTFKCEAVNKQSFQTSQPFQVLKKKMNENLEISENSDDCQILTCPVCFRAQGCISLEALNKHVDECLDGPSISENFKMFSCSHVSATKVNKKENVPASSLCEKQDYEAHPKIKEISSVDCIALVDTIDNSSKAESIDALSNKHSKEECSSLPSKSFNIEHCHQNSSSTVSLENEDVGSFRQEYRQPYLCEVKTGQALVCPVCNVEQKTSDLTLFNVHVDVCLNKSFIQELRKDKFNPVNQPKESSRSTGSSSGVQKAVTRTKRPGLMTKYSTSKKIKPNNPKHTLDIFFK
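Here, compound and 10 nM enzyme are combined for 15 min at room temperature; adding 50 nM substrate (final) starts DNA synthesis, tracked by fluorescence at 0 and 10 min against buffer-only wells.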
Pol iota inh – blocks human DNA polymerase iota activity. Q9UNA4. actives 1% (n = 390,000). Potency, µM (series often up to 115 µM), for the others: at the highest dose activity, negative = inhibition, actives largely listed as inhibitors. Pol iota fluorescent replication assay, 10 min
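Pol iota at 10 nM preincubated 15 min with compounds at room temperature; reaction started with fluorescent substrate, 50 nM final. Fluorescence read kinetically at 0 and 10 min; buffer-only wells as negative control.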
Starred values were filed as active, the others as inactive; [ ] = another dose, or the depositor's remark. Most compounds without a hit are left out; they make up all but 2.4% or so of the library. The call rests on the fitted dose curve; in most records, active means well fitted inhibition curve with a large enough effect; inconclusive means small, poorly fitted or top-dose-only effect, or another doubt; inactive means no such curve, though single readings can be large or run the other way. Potency means the concentration at half of the fitted maximal effect.

CCCCc1ccc(NC(=O)COC(=O)c2ccccc2OCC(=O)Nc2ccc(Br)cc2)cc1 was read as Pol kappa inh -13% and Pol iota inh 7%.
For CC(C)c1ccc(C2NC(=O)c3c(sc4c3CCN(C)C4)N2)cc1 (stereo unspecified) the results were Pol beta inh 10%, GCN5L2 inh 0%, GLS inhibitor 16µM*, Pol eta inh -19%, Pol kappa inh -8% and Pol iota inh 35%.
For O=C1NN(c2cccc(Br)c2)C(=O)/C1=C/c1cccs1 the results were Pol beta inh -2%, GCN5L2 inh -13%, GLS inhibitor -15%, Pol eta inh 79µM*, Pol kappa inh -5% and Pol iota inh inconclusive.
For O=C(CCNS(=O)(=O)c1ccccc1)OCC(=O)c1ccc(F)cc1 the results were GCN5L2 inh inconclusive, GLS inhibitor 4%, Pol eta inh -10%, Pol kappa inh 5% and Pol iota inh 30%.
`S=c1[nH]nc(-c2ccccc2)n1/N=C/c1cccc(Br)c1` gave Pol beta inh 2%, GCN5L2 inh -7%, GLS inhibitor 28%, Pol eta inh 2%, Pol kappa inh -1% and Pol iota inh 100%.
O=C1C[C@H]2C=CCc3cccc(c32)CN1Cc1ccc(Cl)cc1 was read as Pol kappa inh -13% and Pol iota inh 9%.
Screening COc1cccc(/C=C(/C#N)c2ccc(F)cc2)c1OCc1cccc(C(=O)O)c1 returned Pol beta inh 40µM*, GCN5L2 inh -5%, GLS inhibitor 16%, Pol eta inh inconclusive, Pol kappa inh -28% and Pol iota inh inconclusive.
`CC(=O)c1cccc(NC(=O)CSc2ccc(-c3sc(C)nc3C)nn2)c1` gave Pol beta inh 79µM*, GCN5L2 inh -22%, GLS inhibitor 0%, Pol eta inh -4%, Pol kappa inh -10% and Pol iota inh -21%.
Screening Cc1nnc(N/N=C/c2cccc(C(F)(F)F)c2)n1N returned Pol beta inh 3%, GCN5L2 inh 4%, GLS inhibitor inconclusive, Pol eta inh -16%, Pol kappa inh -13% and Pol iota inh 13µM*.
For CCOC(=O)C1=C(O)/C(=C/c2ccc(-c3ccccc3C(=O)O)o2)SC1=Nc1ccc(C)cc1 the results were Pol beta inh 3%, GCN5L2 inh -17%, GLS inhibitor inconclusive, Pol eta inh 22µM*, Pol kappa inh 40µM* and Pol iota inh inconclusive.
Screening Cc1cccc(CSc2ccc3nnc(CCNS(=O)(=O)c4ccccc4)n3n2)c1 returned Pol beta inh 3%, GCN5L2 inh -16%, GLS inhibitor 0%, Pol eta inh -19%, Pol kappa inh -17% and Pol iota inh 22%.
`O=S(=O)(c1ccccc1)N1CCSC1c1ccco1` (stereo unspecified) gave Pol beta inh 45µM*, GCN5L2 inh -2%, GLS inhibitor 5%, Pol eta inh inconclusive, Pol kappa inh -8% and Pol iota inh inconclusive.
For CCN(CC)c1ccc(NC(=S)NC(=O)c2ccco2)cc1 the results were Pol beta inh -22%, GCN5L2 inh -1%, GLS inhibitor 10µM*, Pol eta inh -20%, Pol kappa inh -2% and Pol iota inh 68%.
`Cc1cccc(NC(=O)Cn2nnc(-c3nc(-c4ccncc4)no3)c2N)c1` gave Pol beta inh 56µM*, GCN5L2 inh -17%, GLS inhibitor 3%, Pol kappa inh 3% and Pol iota inh 21%.
For C=C1[C@@H](O)[C@H](CC(C)C)N(Cc2ccccc2Br)S1(=O)=O the results were GLS inhibitor 23%, Pol eta inh 50µM*, Pol kappa inh 6% and Pol iota inh 2%.
CC(/C=C/C=C(\C)C(=O)O[C@@H]1O[C@H](CO[C@@H]2O[C@H](CO)[C@@H](O)[C@H](O)[C@H]2O)[C@@H](O)[C@H](O)[C@H]1O)=C\C=C\C=C(C)\C=C\C=C(/C)C(=O)O[C@@H]1O[C@H](CO[C@@H]2O[C@H](CO)[C@@H](O)[C@H](O)[C@H]2O)[C@@H](O)[C@H](O)[C@H]1O was read as GCN5L2 inh 8%, GLS inhibitor -13% and Pol kappa inh 21µM*.
For NC(=O)CC(NC(=O)c1ccccc1)c1ccc(NCCCN2CCCC2=O)c([N+](=O)[O-])c1 (stereo unspecified) the results were Pol beta inh 79µM*, GCN5L2 inh -1%, GLS inhibitor -3%, Pol eta inh 4%, Pol kappa inh -6% and Pol iota inh inconclusive.
For O=C(Cc1cccs1)N/N=C/C=C\c1ccco1 the results were Pol beta inh inconclusive, GCN5L2 inh 16%, GLS inhibitor 1%, Pol eta inh 50µM*, Pol kappa inh inconclusive and Pol iota inh inconclusive.
`CCCc1cc(=O)oc2cc(OCC(=O)NCC3CCC(C(=O)O)CC3)ccc12` (stereo unspecified) gave Pol beta inh -26%, GCN5L2 inh inconclusive, GLS inhibitor -4%, Pol eta inh 0%, Pol kappa inh 16% and Pol iota inh 8%.
`Cc1cccc(OCCCn2c(CCNC(=O)C3CCCCC3)nc3ccccc32)c1` gave Pol beta inh 11%, GCN5L2 inh -11%, GLS inhibitor -6%, Pol eta inh 1%, Pol kappa inh -19% and Pol iota inh inconclusive.
COc1ccc(C2C=C3CNS(=O)(=O)C3CC2OC(=O)c2ccc(Cl)cc2)cc1 (stereo unspecified) was read as Pol kappa inh -5% and Pol iota inh 1%.
CCc1ccc(-c2cc3c(N4CCN(c5ccccc5)CC4)nccn3n2)cc1 was read as Pol beta inh -16%, GCN5L2 inh -3%, GLS inhibitor 2%, Pol eta inh -16%, Pol kappa inh 0% and Pol iota inh 1%.
C=CC(C)(C)c1[nH]c2ccccc2c1C1=C(O)C(=O)C(c2c[nH]c3c(CC=C(C)C)cccc23)=C(O)C1=O was read as GCN5L2 inh 16µM* and Pol kappa inh 1.4µM*.
Screening COc1ccc(-c2cc(C(=O)N3CCCCCC3)c3ccccc3n2)c(OC)c1 returned Pol beta inh 22µM*, GCN5L2 inh -23%, GLS inhibitor -2%, Pol eta inh inconclusive, Pol kappa inh -39% and Pol iota inh 79µM*.
Screening COc1ccc(-n2nc(C(=O)Nc3ccc4c(c3)OCO4)c3c4ccccc4n(C)c3c2=O)cc1 returned Pol beta inh 0%, GCN5L2 inh 0%, GLS inhibitor -7%, Pol eta inh -13%, Pol kappa inh 4% and Pol iota inh -1%.
Screening O=C(NNc1ccccc1F)c1cccs1 returned Pol kappa inh 7% and Pol iota inh 8%.
`COc1ccc(-n2c(C)cc(/C=C3\SC(=S)NC3=O)c2C)cc1` gave Pol beta inh -3%, GCN5L2 inh 1%, GLS inhibitor -1%, Pol eta inh inconclusive, Pol kappa inh -17% and Pol iota inh -28%.
